HCMV inh – human cytomegalovirus inhibition; HFF cells, HCMV-luciferase reporter, 72 h; active compounds read low; activity change, negative = inhibition, % at 57.5 µM; hit rate 4.5% among 410,000; AID 1259415; in the data active = activity change below about -60%; inconclusive = no clear call, values can overlap the other calls; inactive = above about -39%
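After 16 h attachment at 37C, HFF cells received test compound and HCMV-luciferase (1 PFU/cell); reporter luminescence read 72 h later, data normalized against buffer-only and known inhibitor Salinomycin.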
FMDV antiviral – blocks foot and mouth disease virus | AID 1159524 | hit rate 1.2% among 410,000 | FMDV antiviral cell-based qHTS | Potency, µM (doses to about 57.9 µM), hits mostly inhibitors; calls by dose curve; tested in HEK293T cells; note: read-out not given here; nearly all actives have a fitted effect of over 45% in size
Vaccinia Venus – inhibitors of vaccinia virus (Venus reporter); AID 720580; Vaccinia virus Venus reporter expression, fluorescence; Potency, µM (doses to about 36.5 µM), actives largely listed as inhibitors; hit rate 0.46% among 330,000; calls by dose curve; tested in A549 cells; note: nearly all actives have a fitted effect of over 30% in size
Marburg entry inh – blocks Marburg virus binding to or entry into cells | Marburg virus pseudotyped entry inhibition, cell reporter | AID 540276 | Potency, µM (highest dose often 37.8 µM), hits mostly inhibitors | hit rate 1.8% among 300,000; calls by dose curve; tested in HEK293 cells
LASV entry inh – Lassa virus entry inhibition; Lassa virus pseudotype entry inhibition, cell reporter; Potency, µM (titrated, usually from 37.9 µM), usual class: inhibitors; hit rate 1.2% among 300,000; AID 540256; calls by dose curve; tested in HEK293 cells; note: nearly all actives have a fitted effect of over 50% in size
Vaccinia mCherry – inhibitors of vaccinia virus infection (mCherry reporter signal) | Vaccinia virus mCherry reporter infection, fluorescence | Potency, µM (doses to about 36.5 µM), actives largely listed as inhibitors | hit rate 0.63% among 310,000 | AID 720579; calls by dose curve; tested in A549 cells; note: nearly all actives have a fitted effect of over 35% in size
Each line names hits and unclear results; the compound was inactive in the other large screens; ! = not confirmed by another sample. A selection: hits, their analogues and other compounds. The true share with any hit is near 6.5%.

COc1ccc(NC(=O)CCCOc2ccc(C)cc2)cc1S(=O)(=O)N1CCCCC1	FMDV antiviral inconclusive (no result: Marburg entry inh, LASV entry inh)
Cc1ccc(OCC(=O)NC(C)c2ccc(Cl)c(Cl)c2)c([N+](=O)[O-])n1 (stereo not given)	FMDV antiviral inconclusive (no result: LASV entry inh)
CN(CCOc1ccc(Br)cc1)C(=O)CNC(=O)c1ccc2ccccc2c1	Marburg entry inh inconclusive
COc1cc2c(c(OC)c1OC)-c1c(cc(OC)c(OC)c1OC)C[C@H](C)[C@H](C)C2	HCMV inh -62.9, Vaccinia mCherry inconclusive (no result: Marburg entry inh, LASV entry inh)
CNc1nc(N)c([N+](=O)[O-])c(NC2CCCCC2)n1	LASV entry inh inconclusive
Cc1ccc(-c2cc(C(=O)NCCCN3CCOCC3)c3ccccc3n2)cc1C	HCMV inh -92.1 (no result: LASV entry inh)
COC(=O)Cc1ccc2sc(-c3ccccc3)nc2c1	Marburg entry inh 8.2µM, LASV entry inh inconclusive
Cc1cc(Cl)ccc1OCC(=O)N(Cc1cccs1)C1CCS(=O)(=O)C1 (stereo not given)	Marburg entry inh inconclusive, Vaccinia mCherry inconclusive
O=C(Nc1onc2c1CCCC2)c1ccccc1	Marburg entry inh inconclusive, LASV entry inh inconclusive
CC(=O)O[C@H]1C[C@@H]2CC[C@@H]3[C@H](CC[C@]4(C)C(=O)CC[C@@H]34)[C@@]2(C)C[C@@H]1OC(C)=O	FMDV antiviral inconclusive (no result: HCMV inh, Marburg entry inh, LASV entry inh)
Cc1cn(CC(=O)NCC(C)c2ccccc2)c(=O)[nH]c1=O (stereo not given)	Vaccinia mCherry inconclusive (no result: Marburg entry inh, LASV entry inh)
CCCCOC(=O)Nc1cc(Cl)ccc1C	HCMV inh -81 (no result: Vaccinia mCherry)
Cc1ccc(S(=O)(=O)Nc2cccnc2Oc2ccc(Cl)cc2)cc1	none (no result: Vaccinia Venus, Marburg entry inh, LASV entry inh, Vaccinia mCherry)
BrC(=C\c1ccccc1)/C=N/n1cnnc1	HCMV inh -99, FMDV antiviral inconclusive, Vaccinia Venus inconclusive, Vaccinia mCherry inconclusive (no result: Marburg entry inh, LASV entry inh)
c1ccc2c(c1)OCC(C1=NCCN1)O2 (stereo not given)	FMDV antiviral inconclusive, Marburg entry inh inconclusive, LASV entry inh 2.59µM!
Cc1ccc([N+](=O)[O-])c2cccnc12	none (no result: Vaccinia Venus, Vaccinia mCherry)
CCCCCc1cc(=O)oc2c(C(CCN(CC)CC)c3ccc(N(C)C)cc3)c(OC)cc(OC)c12 (stereo not given)	HCMV inh -75.2, Vaccinia Venus inconclusive (no result: Marburg entry inh, LASV entry inh)
O=C1NN(c2ccccc2)C(=O)/C1=C\c1cccn1-c1ccc(Cl)c([N+](=O)[O-])c1	FMDV antiviral inconclusive, Marburg entry inh 11µM, LASV entry inh inconclusive
COc1ccc(Br)cc1C(=O)Nc1cccc(-c2nnc(-c3ccco3)o2)c1	HCMV inh inconclusive, Marburg entry inh 21µM (no result: FMDV antiviral)
COc1cc(CCN2C(=O)NC(c3ccccc3)C(C(C)=O)=C2C)cc(OC)c1OC (stereo not given)	none (no result: HCMV inh, FMDV antiviral, Vaccinia Venus, LASV entry inh, Vaccinia mCherry)
CCOc1ccc(CCNC(=O)[C@@H](O)c2ccccc2)cc1	none (no result: HCMV inh, FMDV antiviral, Vaccinia Venus, LASV entry inh, Vaccinia mCherry)
C[C@@H]1/C=C/CC(=O)OC[C@H](C)C(=O)OC[C@H]2O[C@H]1C=C[C@H]2O	none (no result: HCMV inh, FMDV antiviral, Vaccinia Venus, LASV entry inh, Vaccinia mCherry)
CCOC(=O)c1ccc(NC(=S)N2CCN(C)CC2)cc1	none
O=C(Nc1ccc(Cl)c(C(F)(F)F)c1)C1Cc2c(-c3ccccc3)ccnc2O1 (stereo not given)	HCMV inh -83.8 (no result: Marburg entry inh, LASV entry inh)
CCOc1ccc(CN2CCN(S(=O)(=O)c3ccc(NC(C)=O)cc3)CC2)cc1	HCMV inh -66.7, FMDV antiviral inconclusive, LASV entry inh inconclusive
Cc1ccc(-c2cn3c(=O)cc(C)[nH]c3n2)cc1	LASV entry inh 14.6µM (no result: Vaccinia Venus, Vaccinia mCherry)
Cc1ccc2c(c1)[C@H]1[C@H](CO2)[C@H](c2ccccc2)[C@]2(C)C(=O)Nc3ccccc3C(=O)N12	HCMV inh -76, Vaccinia mCherry inconclusive (no result: Marburg entry inh, LASV entry inh)
CC(=O)N(Cc1cccnc1)c1nc2c(C)cc(C)cc2s1	HCMV inh inconclusive (no result: Marburg entry inh)
O=C(CN1C(=O)C2(SCC(=O)N2c2cccc(Cl)c2)c2ccccc21)NC1CCCCC1 (stereo not given)	none (no result: Marburg entry inh)
CCSc1nnc2c(n1)OC(c1ccc(OC)c(OC)c1)N(C(C)=O)c1ccccc1-2 (stereo not given)	none
CC1=C/C(=C\C=C(C#N)C#N)N(C)c2ccccc21	HCMV inh -81
Cc1cccc(Sc2c([N+](=O)[O-])ncn2C)n1	none (no result: Vaccinia Venus, Vaccinia mCherry)
CCCCCCCC[n+]1c(C)n(-c2ccccc2)c2ccc(NC(C)=O)cc21	HCMV inh -77.0, FMDV antiviral inconclusive, Marburg entry inh inconclusive, LASV entry inh 7.08µM
O=C(NCc1ccccc1)C(=O)NCC(c1ccco1)S(=O)(=O)c1ccccc1 (stereo not given)	none (no result: Marburg entry inh)
CC(C)c1ccc(Nc2cc3[nH]c(-c4cccc(F)c4)cc3cn2)cc1	none (no result: FMDV antiviral, Vaccinia Venus, Marburg entry inh, LASV entry inh, Vaccinia mCherry)
c1cncc(-c2nc(-c3ccco3)cs2)c1	none
Oc1c(Cl)cc(Cl)c2cccnc12	HCMV inh -98.5, FMDV antiviral inconclusive, Vaccinia Venus inconclusive (no result: Marburg entry inh, LASV entry inh)
COCCNC(=O)c1ccccc1NC(=O)CSc1ccc(C)cc1	none
N#CC1=C(N)N2C(=C(C#N)C13CCN(Cc1ccccc1)CC3)Nc1ccccc12	none (no result: Vaccinia Venus, Vaccinia mCherry)
COc1ccc(OC)c(C2CC(=O)c3c([nH]c(C(=O)OC(C)C)c3C)C2)c1 (stereo not given)	HCMV inh -70 (no result: Vaccinia Venus, Marburg entry inh, LASV entry inh, Vaccinia mCherry)
COC(=O)CC=C[C@@H](C)[C@@H](C=NO[C@H](C)c1cn([C@@H]2COC[C@@H]2O)nn1)N[S+](=O)([O-])c1ccc(C)cc1	none (no result: HCMV inh, FMDV antiviral, Vaccinia Venus, LASV entry inh, Vaccinia mCherry)
CC(C)(C)c1ccc(C(=O)N2CCC(=O)N(C(COCc3ccccc3)Cc3ccccc3)CC2)cc1 (stereo not given)	FMDV antiviral inconclusive, Vaccinia Venus inconclusive, Marburg entry inh inconclusive, LASV entry inh 8.2µM
CCOc1ccc2[nH]cc(C(=O)NCc3ccc(F)cc3)c(=O)c2c1	HCMV inh -71 (no result: Vaccinia Venus, Marburg entry inh, LASV entry inh, Vaccinia mCherry)
COc1ccc(O)c(-c2c(-c3ccc(Cl)cc3)n[nH]c2C)c1	FMDV antiviral inconclusive, Vaccinia Venus inconclusive
CCOC(=O)/C=C(\C)Sc1cc(O)c2ccccc2c1O	HCMV inh -100, FMDV antiviral 28µM (no result: Vaccinia Venus, Marburg entry inh, LASV entry inh, Vaccinia mCherry)
CCOC(=O)CSC(=S)NC(=O)c1ccc(OC)cc1	HCMV inh -87
COc1ccc(C(=O)CSc2nnc(CNc3nc(-c4ccccc4)cs3)n2C)cc1	FMDV antiviral 40µM, Marburg entry inh inconclusive (no result: Vaccinia mCherry)
OC[C@@H]1CN(Cc2ccc3c(c2)OCO3)C[C@H](n2cnc3c(N4CCOCC4)ncnc32)O1	none (no result: Marburg entry inh, LASV entry inh)

High-throughput results from PubChem BioAssay.
